# Test results: PubChem BioAssay (NCI)
# This is part of a sample that, as a whole, favours compounds with a hit. Of some 83,000 tested, about 20% had one in any assay.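 Interpretation: 100, growth as untreated; towards 0, rising growth inhibition; 0, no net growth; 0 to -100, cell death. Compounds scoring below 10 were considered active.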 The source made the active and inactive calls.
# System: OVCAR-3 ovarian
# Experiment: NCI-60 one-dose screen, 48 h (100 = growth as untreated, 0 = no growth, -100 = all killed)
# Details: 10 µM unless noted
row,SMILES,growth
1,Cc1nc(O)cc(=O)[nH]1,115% (inactive)
2,Cc1ccc(C)c2c1CCC2=O,96.7% (inactive)
3,O=C(OC1CCCC1)c1ccccc1Cl,112% (inactive)
4,CC(C)c1ccc(C(=O)OCCCl)cc1,123% (inactive)
5,CCCCNC(=O)c1ccc(OCC)cc1,105% (inactive)
6,N#Cc1ccc(OC(=O)Nc2cc(Cl)cc(Cl)c2)cc1,7.77% [100 µM] (active)
7,CCOC(=O)C(C#N)=C1CCN(C)CC1,117% (inactive)
8,COC(CCCl)c1ccc(Cl)cc1 (centres undefined),109% (inactive)
9,CCOc1ccc(C(=O)NCC(C)C)cc1,109% (inactive)
10,COc1ccc(C2CCCCC2=O)cc1 (centres undefined),121% (inactive)
11,O=S(=O)(c1ccc(NC(=S)NCc2cccnc2)cc1)N1CCCCC1,82.3% (inactive)
12,Cc1ccc(NC(=O)c2ccccc2Cl)cc1,122% (inactive)
13,Nc1ccccc1SC1CC(=O)N(c2ccc(Cl)c(Cl)c2)C1=O (centres undefined),113% (inactive)
14,OCC1CCC(O)C(CO)N1 (centres undefined),107% (inactive)
15,CCCCCCCCNC(=O)C(C)C,109% (inactive)
16,N#C/C(=C\c1ccc2c(c1)OCO2)c1ccccc1,79.4% (inactive)

# System: HS 578T breast
# Experiment: as above
# Details: 10 µM unless noted
row,SMILES,growth
1,COC(=O)Cc1cc(COC(C)=O)ccc1C,112% (inactive)
2,Cc1ccc(/C=N/NC(N)=S)s1,106% (inactive)
3,Cc1cc(=O)n(Nc2ccccc2)c(O)c1C#N,100% (inactive)
4,CN(C)c1ccc(O)c2c1CC1CC3C(N(C)C)C(=O)C(C(N)=O)=C(O)C3(O)C(=O)C1=C2O (centres undefined),48.9% (inactive)
5,C/C(=N\N=C(/C)c1cccc([N+](=O)[O-])c1)c1cccc([N+](=O)[O-])c1,78.8% (inactive)
6,CC(=O)c1ccc(C)cc1,94.9% (inactive)
7,CCOC(=O)Nc1nccs1,98.7% (inactive)
8,CCNC(=O)Oc1ccc[nH]c1=O,95.2% (inactive)
9,Cc1nc(C)c(C(=O)O)cc1C(=O)O,124% (inactive)
10,CC(=O)OCC1OC(n2cnc3c(=S)nc(N)[nH]c32)C(OC(C)=O)C1OC(C)=O (centres undefined),77.3% (inactive)
11,CC(CO)(CO)C(=O)O,98.8% (inactive)
12,CCOC(=O)CNC,121% (inactive)
13,CC(c1ccccc1)N(C)C (centres undefined),153% (inactive)
14,CC(CCC#N)(CCC#N)C(=O)c1ccccc1,97.8% (inactive)
15,NS(=O)(=O)c1cc(=O)[nH]c(=O)[nH]1,102% (inactive)
16,COc1ccc2c(Cl)cc(NC(=O)Nc3c(C)cccc3C)nc2c1,57.2% (inactive)
17,CC(=O)c1cccc(O)c1,96.5% (inactive)
18,Cc1nc(O)cc(=O)[nH]1,91.4% (inactive)
19,Cc1ccc(C)c2c1CCC2=O,92.6% (inactive)
20,O=C(OC1CCCC1)c1ccccc1Cl,91.7% (inactive)
21,CC(C)c1ccc(C(=O)OCCCl)cc1,94.7% (inactive)
22,CCCCNC(=O)c1ccc(OCC)cc1,101% (inactive)
23,N#Cc1ccc(OC(=O)Nc2cc(Cl)cc(Cl)c2)cc1,-11.5% [100 µM] (active)
24,CCOc1ccc(C(=O)NCC(C)C)cc1,107% (inactive)
25,O=S(=O)(c1ccc(NC(=S)NCc2cccnc2)cc1)N1CCCCC1,70.3% (inactive)
26,Cc1ccc(NC(=O)c2ccccc2Cl)cc1,103% (inactive)
27,Nc1ccccc1SC1CC(=O)N(c2ccc(Cl)c(Cl)c2)C1=O (centres undefined),117% (inactive)
28,CCCCCCCCNC(=O)C(C)C,97.1% (inactive)
